In the supplement of paper PMC11732987, “Enantioselective OTUD7B fragment discovery through chemoproteomics screening and high-throughput optimisation” (Communications Chemistry, 2025):

Key:
Assay in all cases: log2 ratio of Biotin-Ahx-Ub-VS probe labelling (fragment/DMSO); higher = less target engagement (more negative = stronger competition), active = hit call of the paper (q ≤ 0.05, log2 ratio ≤ -1)
Conditions in all cases: compound concentration: 200 uM; treatment time: 3 h
USP19 = target: T1, USP19 (UniProt O94966)
T1 sequence (whole entry): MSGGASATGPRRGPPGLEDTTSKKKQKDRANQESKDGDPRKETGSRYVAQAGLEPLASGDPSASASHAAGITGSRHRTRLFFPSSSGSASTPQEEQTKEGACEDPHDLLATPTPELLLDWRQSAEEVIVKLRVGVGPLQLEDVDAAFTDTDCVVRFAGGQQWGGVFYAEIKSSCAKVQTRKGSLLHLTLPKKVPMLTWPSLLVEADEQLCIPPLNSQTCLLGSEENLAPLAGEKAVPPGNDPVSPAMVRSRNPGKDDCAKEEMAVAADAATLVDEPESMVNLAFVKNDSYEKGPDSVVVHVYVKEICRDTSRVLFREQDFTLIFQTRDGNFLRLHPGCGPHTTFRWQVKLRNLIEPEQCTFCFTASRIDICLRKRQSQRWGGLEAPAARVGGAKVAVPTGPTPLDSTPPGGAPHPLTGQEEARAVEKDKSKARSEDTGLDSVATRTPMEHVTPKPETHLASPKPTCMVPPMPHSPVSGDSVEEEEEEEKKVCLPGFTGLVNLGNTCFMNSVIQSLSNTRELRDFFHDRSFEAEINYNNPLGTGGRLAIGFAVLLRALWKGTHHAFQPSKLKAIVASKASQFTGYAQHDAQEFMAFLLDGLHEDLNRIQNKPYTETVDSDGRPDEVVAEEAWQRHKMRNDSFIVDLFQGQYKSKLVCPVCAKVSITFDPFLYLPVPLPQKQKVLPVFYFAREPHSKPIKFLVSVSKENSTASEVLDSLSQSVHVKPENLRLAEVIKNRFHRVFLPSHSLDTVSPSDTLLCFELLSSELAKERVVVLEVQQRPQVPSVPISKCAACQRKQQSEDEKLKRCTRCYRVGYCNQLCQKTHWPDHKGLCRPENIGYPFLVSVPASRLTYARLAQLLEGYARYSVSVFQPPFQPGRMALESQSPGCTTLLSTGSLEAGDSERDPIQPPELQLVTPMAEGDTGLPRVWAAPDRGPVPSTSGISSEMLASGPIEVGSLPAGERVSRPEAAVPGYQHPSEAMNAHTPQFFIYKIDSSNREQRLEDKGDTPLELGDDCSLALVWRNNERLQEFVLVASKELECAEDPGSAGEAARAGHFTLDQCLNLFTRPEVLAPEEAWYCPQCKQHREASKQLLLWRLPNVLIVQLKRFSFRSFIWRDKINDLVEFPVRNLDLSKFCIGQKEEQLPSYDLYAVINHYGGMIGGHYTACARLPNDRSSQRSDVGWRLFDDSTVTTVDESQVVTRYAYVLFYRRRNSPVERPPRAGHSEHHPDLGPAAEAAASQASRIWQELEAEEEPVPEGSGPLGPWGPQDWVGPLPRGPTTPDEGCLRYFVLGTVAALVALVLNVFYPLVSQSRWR
In short: (§1)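 HEK293T lysate, 495 µg per sample in Tris/CHAPS/IGEPAL buffer with protease inhibitors, was treated in triplicate with fragment at 200 µM or vehicle for 3 h and then with Biotin-Ahx-Ub-VS at 0.5 µM final for 1 h. Labelled DUBs were NeutrAvidin-enriched, digested with LysC and trypsin, and run by diaPASEF LC-MS/MS. Spectronaut label-free quantities were global-median-normalised, and values are average log2 fragment/vehicle ratios by unpaired t-test on proteins with ≥2 unique peptides.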

USP22 = target: T2, USP22 (UniProt Q9UPT9)
T2 sequence (whole entry): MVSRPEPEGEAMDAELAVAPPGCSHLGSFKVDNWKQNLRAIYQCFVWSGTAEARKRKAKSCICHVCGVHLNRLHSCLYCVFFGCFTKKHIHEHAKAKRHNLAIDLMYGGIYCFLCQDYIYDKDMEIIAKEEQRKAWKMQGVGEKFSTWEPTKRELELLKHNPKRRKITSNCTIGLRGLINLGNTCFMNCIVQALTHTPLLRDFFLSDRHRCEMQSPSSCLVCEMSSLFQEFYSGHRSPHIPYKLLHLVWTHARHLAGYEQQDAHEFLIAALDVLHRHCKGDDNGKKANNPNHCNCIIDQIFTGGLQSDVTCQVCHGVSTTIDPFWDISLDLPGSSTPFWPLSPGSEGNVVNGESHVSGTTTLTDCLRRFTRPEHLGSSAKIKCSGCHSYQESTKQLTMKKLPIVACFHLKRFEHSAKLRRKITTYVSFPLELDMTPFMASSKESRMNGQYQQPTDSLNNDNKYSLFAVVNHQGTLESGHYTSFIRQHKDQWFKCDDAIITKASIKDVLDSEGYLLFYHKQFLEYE
In short: as §1

USP24 = USP24 (UniProt Q9UPU5)
USP24, sequence (Q9UPU5 whole entry): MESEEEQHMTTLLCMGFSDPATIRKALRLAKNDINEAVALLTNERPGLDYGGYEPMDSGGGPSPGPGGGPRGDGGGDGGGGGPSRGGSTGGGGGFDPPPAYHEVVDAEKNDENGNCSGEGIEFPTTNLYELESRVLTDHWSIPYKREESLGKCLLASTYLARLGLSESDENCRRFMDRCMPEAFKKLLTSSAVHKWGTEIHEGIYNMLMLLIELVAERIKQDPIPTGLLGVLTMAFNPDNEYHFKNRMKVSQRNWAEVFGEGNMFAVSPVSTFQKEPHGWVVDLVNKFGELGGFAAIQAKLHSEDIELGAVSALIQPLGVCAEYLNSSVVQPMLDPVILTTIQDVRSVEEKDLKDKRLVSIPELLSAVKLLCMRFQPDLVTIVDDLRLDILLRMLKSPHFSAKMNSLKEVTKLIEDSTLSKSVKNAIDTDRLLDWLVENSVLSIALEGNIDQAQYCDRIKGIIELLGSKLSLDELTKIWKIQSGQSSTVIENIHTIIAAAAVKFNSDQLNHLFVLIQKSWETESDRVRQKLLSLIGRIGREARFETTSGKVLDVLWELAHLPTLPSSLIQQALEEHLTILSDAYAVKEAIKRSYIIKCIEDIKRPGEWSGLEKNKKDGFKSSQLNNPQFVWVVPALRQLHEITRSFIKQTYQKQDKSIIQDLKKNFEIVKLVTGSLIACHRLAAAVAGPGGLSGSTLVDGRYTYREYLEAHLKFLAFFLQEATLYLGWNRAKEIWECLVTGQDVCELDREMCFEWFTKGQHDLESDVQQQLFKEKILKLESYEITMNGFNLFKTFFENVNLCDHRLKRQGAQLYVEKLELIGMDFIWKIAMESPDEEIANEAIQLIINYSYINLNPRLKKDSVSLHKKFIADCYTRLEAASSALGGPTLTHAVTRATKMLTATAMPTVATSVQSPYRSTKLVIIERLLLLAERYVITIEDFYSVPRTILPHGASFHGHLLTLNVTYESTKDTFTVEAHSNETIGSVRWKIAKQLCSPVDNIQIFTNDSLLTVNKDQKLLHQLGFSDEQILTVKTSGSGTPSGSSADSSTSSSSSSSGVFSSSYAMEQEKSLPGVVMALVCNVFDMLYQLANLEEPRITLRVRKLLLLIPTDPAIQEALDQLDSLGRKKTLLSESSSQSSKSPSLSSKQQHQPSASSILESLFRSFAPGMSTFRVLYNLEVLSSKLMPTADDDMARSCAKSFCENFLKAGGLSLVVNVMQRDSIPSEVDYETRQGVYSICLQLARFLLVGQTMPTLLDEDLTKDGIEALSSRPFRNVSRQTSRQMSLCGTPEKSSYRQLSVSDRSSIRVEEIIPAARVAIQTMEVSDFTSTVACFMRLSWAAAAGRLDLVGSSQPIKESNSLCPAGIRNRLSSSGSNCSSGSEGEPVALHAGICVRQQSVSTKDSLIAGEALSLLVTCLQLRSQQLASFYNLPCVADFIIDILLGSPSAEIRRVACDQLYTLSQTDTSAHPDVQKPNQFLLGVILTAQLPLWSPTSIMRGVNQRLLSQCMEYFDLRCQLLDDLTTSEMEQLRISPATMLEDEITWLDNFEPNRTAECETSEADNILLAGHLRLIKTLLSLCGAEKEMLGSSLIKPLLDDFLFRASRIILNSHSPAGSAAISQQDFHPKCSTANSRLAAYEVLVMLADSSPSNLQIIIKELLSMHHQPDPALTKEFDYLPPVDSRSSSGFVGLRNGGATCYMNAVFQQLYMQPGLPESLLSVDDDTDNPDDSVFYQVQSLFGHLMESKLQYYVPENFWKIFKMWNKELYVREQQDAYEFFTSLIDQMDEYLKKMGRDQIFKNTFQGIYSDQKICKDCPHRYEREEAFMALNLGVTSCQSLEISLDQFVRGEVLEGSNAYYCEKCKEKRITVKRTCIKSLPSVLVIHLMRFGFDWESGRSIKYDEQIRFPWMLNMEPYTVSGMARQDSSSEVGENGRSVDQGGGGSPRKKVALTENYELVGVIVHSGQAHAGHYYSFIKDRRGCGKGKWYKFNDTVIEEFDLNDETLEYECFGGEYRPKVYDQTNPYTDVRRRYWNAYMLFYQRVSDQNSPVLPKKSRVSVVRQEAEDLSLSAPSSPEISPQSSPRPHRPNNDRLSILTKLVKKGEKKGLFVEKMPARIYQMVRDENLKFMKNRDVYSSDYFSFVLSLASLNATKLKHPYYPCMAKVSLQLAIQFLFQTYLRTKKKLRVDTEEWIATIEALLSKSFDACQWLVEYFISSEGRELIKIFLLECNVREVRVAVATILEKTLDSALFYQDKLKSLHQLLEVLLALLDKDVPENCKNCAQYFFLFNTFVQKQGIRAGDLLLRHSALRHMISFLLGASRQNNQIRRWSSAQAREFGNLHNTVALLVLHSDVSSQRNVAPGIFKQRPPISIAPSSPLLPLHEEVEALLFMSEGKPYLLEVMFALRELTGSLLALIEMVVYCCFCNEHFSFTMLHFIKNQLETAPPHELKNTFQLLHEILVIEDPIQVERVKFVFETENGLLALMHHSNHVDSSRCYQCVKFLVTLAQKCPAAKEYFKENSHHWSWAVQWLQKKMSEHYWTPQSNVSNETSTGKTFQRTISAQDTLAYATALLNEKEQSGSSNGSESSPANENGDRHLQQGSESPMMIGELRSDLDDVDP
In short: as §1

USP25 = target: T3, USP25 (UniProt Q9UHP3)
T3 sequence (whole entry): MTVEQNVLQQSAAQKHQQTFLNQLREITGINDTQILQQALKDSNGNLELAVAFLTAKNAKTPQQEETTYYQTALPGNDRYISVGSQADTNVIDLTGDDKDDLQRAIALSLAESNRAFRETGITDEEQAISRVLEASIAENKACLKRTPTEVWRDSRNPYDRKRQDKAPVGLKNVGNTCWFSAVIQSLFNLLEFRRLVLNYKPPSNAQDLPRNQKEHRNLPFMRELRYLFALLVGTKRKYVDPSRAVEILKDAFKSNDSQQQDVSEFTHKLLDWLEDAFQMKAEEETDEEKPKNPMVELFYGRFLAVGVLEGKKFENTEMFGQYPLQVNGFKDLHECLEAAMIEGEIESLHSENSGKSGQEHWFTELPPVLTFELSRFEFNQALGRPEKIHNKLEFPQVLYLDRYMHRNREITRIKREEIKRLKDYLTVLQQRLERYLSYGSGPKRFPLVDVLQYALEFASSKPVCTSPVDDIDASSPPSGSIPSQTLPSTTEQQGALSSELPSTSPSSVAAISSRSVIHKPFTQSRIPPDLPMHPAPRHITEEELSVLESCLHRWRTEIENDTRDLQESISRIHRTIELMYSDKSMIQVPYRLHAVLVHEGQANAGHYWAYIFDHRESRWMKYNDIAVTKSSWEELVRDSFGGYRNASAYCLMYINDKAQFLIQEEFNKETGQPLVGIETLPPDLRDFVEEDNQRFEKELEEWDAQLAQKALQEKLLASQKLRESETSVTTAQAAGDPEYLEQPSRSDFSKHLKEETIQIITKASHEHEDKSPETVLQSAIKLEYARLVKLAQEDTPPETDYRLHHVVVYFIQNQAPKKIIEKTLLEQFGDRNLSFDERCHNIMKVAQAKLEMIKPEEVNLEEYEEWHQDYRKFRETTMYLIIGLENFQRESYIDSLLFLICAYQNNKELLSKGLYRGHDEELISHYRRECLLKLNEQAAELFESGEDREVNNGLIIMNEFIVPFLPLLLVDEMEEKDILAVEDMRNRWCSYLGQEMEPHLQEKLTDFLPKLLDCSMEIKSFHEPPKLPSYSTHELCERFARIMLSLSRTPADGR
In short: as §1

USP28 = target: T4, USP28 (UniProt Q96RU2)
T4 sequence (whole entry): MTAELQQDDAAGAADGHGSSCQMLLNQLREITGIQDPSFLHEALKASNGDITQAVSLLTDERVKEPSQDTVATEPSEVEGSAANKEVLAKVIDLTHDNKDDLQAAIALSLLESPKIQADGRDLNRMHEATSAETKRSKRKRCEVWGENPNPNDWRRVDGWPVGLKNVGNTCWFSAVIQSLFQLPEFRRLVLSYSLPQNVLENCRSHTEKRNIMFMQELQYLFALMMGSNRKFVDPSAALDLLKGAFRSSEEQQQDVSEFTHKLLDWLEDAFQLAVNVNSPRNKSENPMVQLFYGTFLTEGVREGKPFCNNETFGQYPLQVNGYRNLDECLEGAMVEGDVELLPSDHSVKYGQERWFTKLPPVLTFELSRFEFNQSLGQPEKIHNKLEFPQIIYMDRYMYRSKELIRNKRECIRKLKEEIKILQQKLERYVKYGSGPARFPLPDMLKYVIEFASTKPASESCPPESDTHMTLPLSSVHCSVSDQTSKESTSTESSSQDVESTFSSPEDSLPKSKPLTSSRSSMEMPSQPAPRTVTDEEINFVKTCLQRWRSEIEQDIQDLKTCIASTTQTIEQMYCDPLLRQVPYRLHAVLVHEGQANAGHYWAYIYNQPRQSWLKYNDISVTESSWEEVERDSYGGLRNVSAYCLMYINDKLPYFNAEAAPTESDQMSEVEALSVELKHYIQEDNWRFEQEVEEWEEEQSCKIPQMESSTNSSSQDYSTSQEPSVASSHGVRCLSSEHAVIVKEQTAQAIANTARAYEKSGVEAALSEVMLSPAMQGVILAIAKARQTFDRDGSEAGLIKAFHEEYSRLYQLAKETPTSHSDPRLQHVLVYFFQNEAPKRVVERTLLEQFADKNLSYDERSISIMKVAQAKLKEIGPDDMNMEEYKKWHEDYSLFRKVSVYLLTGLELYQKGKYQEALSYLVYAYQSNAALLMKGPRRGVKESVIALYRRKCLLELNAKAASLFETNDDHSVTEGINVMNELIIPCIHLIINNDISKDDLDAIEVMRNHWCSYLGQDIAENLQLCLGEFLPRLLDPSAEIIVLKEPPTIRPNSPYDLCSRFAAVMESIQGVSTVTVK
In short: as §1

Measured: log2 ratio of Biotin-Ahx-Ub-VS probe labelling

Cc1ccc(CC(CO)CNC(=O)CCl)cc1 (stereo not given)
inactive: USP19 -0.487 | USP22 -0.0764 | USP24 -0.554 | USP25 -0.531 | USP28 -0.597
